Results taken from the supplement of paper PMC9446081.
± gives the standard deviation of the averaged measurements.

What follows are molecules tested against T1, MurD (UniProt P14900) (assay: relative enzymatic activity vs untreated control (fraction); higher = less inhibition). Conditions: 100 µM; incubation time: 2 h at 37 C.
T1 sequence (whole entry): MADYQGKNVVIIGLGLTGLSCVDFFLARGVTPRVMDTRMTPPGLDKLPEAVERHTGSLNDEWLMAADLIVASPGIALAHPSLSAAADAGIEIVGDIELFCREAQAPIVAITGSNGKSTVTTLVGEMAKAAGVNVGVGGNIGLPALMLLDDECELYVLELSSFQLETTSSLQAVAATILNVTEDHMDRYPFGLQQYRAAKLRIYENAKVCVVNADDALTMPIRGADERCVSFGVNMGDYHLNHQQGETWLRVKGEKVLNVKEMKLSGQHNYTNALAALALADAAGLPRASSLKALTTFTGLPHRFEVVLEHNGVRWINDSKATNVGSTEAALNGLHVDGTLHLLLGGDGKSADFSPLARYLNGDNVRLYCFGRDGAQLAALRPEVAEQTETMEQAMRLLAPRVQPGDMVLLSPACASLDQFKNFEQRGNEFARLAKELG
Procedure: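 In vitro enzymatic inhibition assays (ProFoldin kits) for 12 purified essential E. coli enzymes or complexes, each treated with 218 active antibacterial compounds at 100 µM for 2 h at 37°C. Read-outs were fluorescence or absorbance (phosphate detection, dye binding), converted to activity via standard curves and expressed relative to untreated DMSO controls.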

SMILES	relative enzymatic activity
Cc1nc2c(=O)n(C)c(=O)nc-2n(C)n1	0.174 ± 0.24
Cn1ncnc2c(=O)n(C)c(=O)nc1-2	0.598 ± 0.36
CCCCCCCCCCCCCCCC[n+]1ccccc1.[Cl-]	0.0847 ± 0.0065
CNC1C(O)C(OC2C(N)CC(N)C(OC3OC(C(C)O)C(O)C(O)C3N)C2O)OCC1(C)O (centres undefined)	0.592 ± 0.38
CC(=O)Oc1ccc(Cl)c2cccnc12	0.611 ± 0.41
O=[N+]([O-])c1ccc(N(CCO)CCO)c2c1no[n+]2[O-]	0.623 ± 0.41
O=C1C=C2C(=CCOC2O)O1 (centres undefined)	0.611 ± 0.42
O=[N+]([O-])C(Br)(CO)CO	0.486 ± 0.48
CCn1cc(C(=O)[O-])c(=O)c2cc3c(cc21)OCO3.[K+]	0.598 ± 0.42
[O-][n+]1ccccc1[S][Zn][S]c1cccc[n+]1[O-]	0.587 ± 0.4
Cc1c(N)nc([C@H](CC(N)=O)NC[C@@H](N)C(N)=O)nc1C(=O)N[C@H](C(=O)N[C@@H](C)[C@H](O)[C@@H](C)C(=O)N[C@@H](C(=O)NCCc1nc(-c2nc(C(=O)NCCC[S+](C)C)cs2)cs1)[C@@H](C)O)[C@@H](O[C@H]1O[C@H](CO)[C@H](O)[C@@H](O)[C@H]1O[C@H]1O[C@H](CO)[C@@H](O)[C@H](OC(N)=O)[C@@H]1O)c1cnc[nH]1	0.624 ± 0.45
COP(=S)(OC)Oc1cc(Cl)c(Cl)cc1Cl	0.655 ± 0.44
CN[C@H]1C[C@@H](N)[C@H](O)[C@@H](O[C@@H]2O[C@H](CO)[C@H](O)[C@@H]3O[C@@]4(O[C@H]23)O[C@H]([C@@H](N)CO)[C@H](O)[C@H](O)[C@H]4O)[C@@H]1O	0.592 ± 0.39
CCCCCCCCCCCCCCCC[N+](C)(C)C.[Br-]	0.256 ± 0.17
Oc1cc(Cl)ccc1Oc1ccc(Cl)cc1Cl	0.759 ± 0.41
CCCCCCCCCCCCCCCC[n+]1ccccc1	0.191 ± 0.13
Cc1c(N)nc([C@H](CC(N)=O)NC[C@@H](N)C(N)=O)nc1C(=O)N[C@H](C(=O)N[C@@H](C)[C@H](O)[C@@H](C)C(=O)N[C@@H](C(=O)NCCc1nc(-c2nc(C(=O)NCCC[S+](C)C)cs2)cs1)[C@@H](C)O)[C@@H](O[C@H]1O[C@H](CO)[C@H](O)[C@@H](O)[C@H]1O[C@H]1O[C@H](CO)[C@@H](O)[C@H](OC(N)=O)[C@@H]1O)c1c[nH]cn1	0.969 ± 0.9
CN(C)[C@@H]1C(=O)[C@@H](C(N)=O)C(=O)[C@@]2(O)C(=O)[C@H]3C(=O)c4c(O)ccc(Cl)c4[C@@](C)(O)[C@H]3C[C@@H]12	0.607 ± 0.41
CN(C)[C@@H]1C(=O)[C@H](C(N)=O)C(=O)[C@@]2(O)C(=O)[C@@H]3C(=O)c4c(O)cccc4[C@@](C)(O)[C@H]3C[C@@H]12	0.603 ± 0.41
CC(=O)[O][Hg][c]1ccccc1	0.226 ± 0.14
CN(C)[C@@H]1C(=O)C(C(N)=O)=C(O)[C@@]2(O)C(O)=C3C(=O)c4c(O)cccc4[C@](C)(O)[C@H]3C[C@@H]12	0.606 ± 0.43
O=S(=O)(O)O.Oc1cccc2cccnc12	0.564 ± 0.35
C[CH2][Hg][S]c1ccccc1C(=O)[O-].[Na+]	0.657 ± 0.43
CN1C(=O)[C@]23CC4=CC=C[C@H](O)[C@H]4N2C(=O)[C@@]1(CO)SS3	0.574 ± 0.39
